Source: the supplement of paper PMC11732987, “Enantioselective OTUD7B fragment discovery through chemoproteomics screening and high-throughput optimisation” (Communications Chemistry, 2025)

Tests used:
Test in all cases: log2 ratio of Biotin-Ahx-Ub-VS probe labelling (fragment/DMSO); higher = less target engagement (more negative = stronger competition), active = hit call of the paper (q ≤ 0.05, log2 ratio ≤ -1)
Conditions in all cases: compound concentration: 200 uM; treatment time: 3 h
USP42 = target: T1, USP42 (UniProt Q9H9J4)
T1 sequence (whole entry): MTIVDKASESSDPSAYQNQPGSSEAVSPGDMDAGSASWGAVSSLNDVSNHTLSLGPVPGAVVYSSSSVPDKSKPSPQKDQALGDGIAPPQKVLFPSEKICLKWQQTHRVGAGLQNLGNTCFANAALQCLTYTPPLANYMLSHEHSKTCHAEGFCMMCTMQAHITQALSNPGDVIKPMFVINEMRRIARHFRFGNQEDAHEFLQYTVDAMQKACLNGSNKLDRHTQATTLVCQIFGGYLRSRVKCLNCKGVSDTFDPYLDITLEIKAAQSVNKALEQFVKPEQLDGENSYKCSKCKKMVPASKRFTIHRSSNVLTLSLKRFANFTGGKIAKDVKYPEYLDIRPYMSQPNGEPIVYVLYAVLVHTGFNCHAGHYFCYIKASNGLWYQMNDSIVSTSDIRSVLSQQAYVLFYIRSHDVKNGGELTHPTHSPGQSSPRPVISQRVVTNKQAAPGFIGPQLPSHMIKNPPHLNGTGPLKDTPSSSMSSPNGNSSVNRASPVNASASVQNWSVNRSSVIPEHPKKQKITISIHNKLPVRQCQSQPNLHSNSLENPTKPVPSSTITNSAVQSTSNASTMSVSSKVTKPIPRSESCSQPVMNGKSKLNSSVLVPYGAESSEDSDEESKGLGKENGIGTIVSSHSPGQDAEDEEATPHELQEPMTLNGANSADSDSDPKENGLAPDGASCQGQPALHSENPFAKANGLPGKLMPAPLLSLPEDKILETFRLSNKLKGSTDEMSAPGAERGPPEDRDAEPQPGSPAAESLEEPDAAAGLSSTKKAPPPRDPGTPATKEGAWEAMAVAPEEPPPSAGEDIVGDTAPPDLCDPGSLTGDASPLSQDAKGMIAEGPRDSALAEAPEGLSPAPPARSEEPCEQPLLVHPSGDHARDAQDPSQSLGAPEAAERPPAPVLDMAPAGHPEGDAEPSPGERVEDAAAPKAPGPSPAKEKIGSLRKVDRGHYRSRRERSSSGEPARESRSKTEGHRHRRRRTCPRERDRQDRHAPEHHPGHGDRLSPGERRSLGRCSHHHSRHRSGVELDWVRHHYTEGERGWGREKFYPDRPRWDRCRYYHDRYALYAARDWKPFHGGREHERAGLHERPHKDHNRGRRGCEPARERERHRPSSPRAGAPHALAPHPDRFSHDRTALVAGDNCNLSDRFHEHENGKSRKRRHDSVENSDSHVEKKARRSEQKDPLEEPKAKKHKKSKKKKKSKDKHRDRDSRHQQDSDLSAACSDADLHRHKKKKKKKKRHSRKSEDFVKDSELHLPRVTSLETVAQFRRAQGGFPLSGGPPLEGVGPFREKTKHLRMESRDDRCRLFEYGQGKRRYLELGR
Method in brief: (§1)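 Labelled DUBs from HEK293T lysate were NeutrAvidin-enriched, digested with LysC and trypsin, and run by diaPASEF LC-MS/MS. Before that, each 495 µg sample in Tris/CHAPS/IGEPAL buffer with protease inhibitors was treated in triplicate with fragment at 200 µM or vehicle for 3 h, then with Biotin-Ahx-Ub-VS at 0.5 µM final for 1 h. Values are average log2 ratios of fragment over vehicle by unpaired t-test, based on global-median-normalised Spectronaut label-free quantities from proteins with ≥2 unique peptides.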

USP46 = USP46 (UniProt P62068)
Method in brief: as §1

USP47 = target: T2, USP47 (UniProt Q96K76)
T2 sequence (whole entry): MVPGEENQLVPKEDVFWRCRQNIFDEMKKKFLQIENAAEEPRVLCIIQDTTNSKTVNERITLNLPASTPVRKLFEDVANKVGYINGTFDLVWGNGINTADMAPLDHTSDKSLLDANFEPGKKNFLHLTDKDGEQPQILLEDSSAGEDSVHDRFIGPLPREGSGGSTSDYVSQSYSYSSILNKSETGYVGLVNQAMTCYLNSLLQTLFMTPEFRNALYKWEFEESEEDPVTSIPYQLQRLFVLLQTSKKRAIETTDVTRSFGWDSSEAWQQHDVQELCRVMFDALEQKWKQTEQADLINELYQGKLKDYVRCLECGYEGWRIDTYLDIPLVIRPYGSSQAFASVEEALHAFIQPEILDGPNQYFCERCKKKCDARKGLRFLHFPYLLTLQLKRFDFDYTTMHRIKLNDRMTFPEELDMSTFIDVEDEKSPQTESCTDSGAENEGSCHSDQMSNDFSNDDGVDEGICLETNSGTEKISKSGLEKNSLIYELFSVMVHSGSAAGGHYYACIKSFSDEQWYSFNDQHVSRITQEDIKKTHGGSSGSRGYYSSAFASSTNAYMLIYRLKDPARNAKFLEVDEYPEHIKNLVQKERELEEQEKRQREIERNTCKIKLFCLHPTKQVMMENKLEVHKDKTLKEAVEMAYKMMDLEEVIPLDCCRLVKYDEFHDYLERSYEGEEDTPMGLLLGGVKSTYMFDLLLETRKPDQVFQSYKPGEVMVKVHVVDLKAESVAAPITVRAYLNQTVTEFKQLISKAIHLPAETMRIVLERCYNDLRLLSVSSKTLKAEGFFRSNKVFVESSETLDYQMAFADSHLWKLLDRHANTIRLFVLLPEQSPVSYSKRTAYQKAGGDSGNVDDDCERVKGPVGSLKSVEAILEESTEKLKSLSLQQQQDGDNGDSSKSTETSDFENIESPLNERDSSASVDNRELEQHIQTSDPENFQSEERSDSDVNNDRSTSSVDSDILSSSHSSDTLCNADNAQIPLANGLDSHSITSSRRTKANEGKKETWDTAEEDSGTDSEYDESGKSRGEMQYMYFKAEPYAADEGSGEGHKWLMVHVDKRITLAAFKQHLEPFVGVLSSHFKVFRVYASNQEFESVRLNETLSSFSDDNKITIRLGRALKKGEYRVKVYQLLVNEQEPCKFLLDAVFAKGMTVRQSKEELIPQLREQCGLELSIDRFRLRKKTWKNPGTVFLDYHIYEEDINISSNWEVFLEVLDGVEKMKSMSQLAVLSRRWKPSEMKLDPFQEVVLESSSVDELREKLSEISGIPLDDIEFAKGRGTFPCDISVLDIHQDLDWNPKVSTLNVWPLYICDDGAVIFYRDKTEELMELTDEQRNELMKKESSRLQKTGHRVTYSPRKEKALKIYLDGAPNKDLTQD
Method in brief: as §1

USP48 = target: T3, USP48 (UniProt Q86UV5)
T3 sequence (whole entry): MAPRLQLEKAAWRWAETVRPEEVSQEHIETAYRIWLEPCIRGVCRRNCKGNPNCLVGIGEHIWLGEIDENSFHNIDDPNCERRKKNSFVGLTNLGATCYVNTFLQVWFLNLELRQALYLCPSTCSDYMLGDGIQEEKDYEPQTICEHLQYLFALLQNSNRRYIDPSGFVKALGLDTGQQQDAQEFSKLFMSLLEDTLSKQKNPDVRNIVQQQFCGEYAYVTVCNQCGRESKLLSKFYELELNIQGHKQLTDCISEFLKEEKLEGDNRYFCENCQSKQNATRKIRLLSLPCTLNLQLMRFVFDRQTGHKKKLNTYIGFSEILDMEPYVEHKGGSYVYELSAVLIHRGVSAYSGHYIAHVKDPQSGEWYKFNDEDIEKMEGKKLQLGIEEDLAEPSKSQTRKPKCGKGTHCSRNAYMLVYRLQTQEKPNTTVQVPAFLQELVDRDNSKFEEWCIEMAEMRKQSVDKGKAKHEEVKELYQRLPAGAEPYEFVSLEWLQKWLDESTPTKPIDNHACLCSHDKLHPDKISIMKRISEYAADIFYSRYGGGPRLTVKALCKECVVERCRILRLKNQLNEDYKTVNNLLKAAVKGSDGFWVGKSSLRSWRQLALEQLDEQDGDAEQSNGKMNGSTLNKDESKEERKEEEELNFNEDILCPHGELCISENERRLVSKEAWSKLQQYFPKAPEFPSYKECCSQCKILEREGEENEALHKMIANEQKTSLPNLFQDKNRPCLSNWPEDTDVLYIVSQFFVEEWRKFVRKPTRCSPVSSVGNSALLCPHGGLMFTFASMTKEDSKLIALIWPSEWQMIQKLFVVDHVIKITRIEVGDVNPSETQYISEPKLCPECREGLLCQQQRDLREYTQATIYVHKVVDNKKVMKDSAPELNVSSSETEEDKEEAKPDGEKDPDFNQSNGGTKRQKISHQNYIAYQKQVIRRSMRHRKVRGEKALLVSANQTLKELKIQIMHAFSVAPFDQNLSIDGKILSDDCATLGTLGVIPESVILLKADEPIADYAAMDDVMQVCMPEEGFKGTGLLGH
Method in brief: as §1

USP5 = target: T4, USP5 (UniProt P45974)
T4 sequence (whole entry): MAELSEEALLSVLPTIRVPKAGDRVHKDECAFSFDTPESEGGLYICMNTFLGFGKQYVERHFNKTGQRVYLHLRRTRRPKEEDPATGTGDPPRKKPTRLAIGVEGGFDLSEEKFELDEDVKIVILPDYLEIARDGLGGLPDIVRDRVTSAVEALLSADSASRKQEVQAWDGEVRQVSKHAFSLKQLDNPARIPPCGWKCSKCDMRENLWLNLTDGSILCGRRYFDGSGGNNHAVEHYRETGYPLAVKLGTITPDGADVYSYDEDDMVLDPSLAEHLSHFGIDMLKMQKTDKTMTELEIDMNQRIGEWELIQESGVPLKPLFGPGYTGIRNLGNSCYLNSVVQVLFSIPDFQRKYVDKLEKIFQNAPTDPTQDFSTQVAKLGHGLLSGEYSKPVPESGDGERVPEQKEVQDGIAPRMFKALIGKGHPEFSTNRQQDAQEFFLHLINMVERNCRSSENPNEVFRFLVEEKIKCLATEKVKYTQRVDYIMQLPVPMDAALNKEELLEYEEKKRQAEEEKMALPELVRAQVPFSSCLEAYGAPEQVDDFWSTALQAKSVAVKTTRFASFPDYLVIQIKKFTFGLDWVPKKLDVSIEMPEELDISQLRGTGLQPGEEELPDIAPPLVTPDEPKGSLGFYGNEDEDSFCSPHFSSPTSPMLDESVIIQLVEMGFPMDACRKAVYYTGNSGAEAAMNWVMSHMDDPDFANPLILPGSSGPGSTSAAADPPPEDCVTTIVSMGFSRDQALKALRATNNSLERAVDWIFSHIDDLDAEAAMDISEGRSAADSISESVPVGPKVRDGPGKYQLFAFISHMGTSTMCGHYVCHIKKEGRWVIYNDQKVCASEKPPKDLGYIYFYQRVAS
Method in brief: as §1

USP54 = USP54 (UniProt Q70EL1)
Method in brief: as §1

USP7 = USP7 (UniProt Q93009)
Method in brief: as §1

USP8 = target: T5, USP8 (UniProt P40818)
T5 sequence (whole entry): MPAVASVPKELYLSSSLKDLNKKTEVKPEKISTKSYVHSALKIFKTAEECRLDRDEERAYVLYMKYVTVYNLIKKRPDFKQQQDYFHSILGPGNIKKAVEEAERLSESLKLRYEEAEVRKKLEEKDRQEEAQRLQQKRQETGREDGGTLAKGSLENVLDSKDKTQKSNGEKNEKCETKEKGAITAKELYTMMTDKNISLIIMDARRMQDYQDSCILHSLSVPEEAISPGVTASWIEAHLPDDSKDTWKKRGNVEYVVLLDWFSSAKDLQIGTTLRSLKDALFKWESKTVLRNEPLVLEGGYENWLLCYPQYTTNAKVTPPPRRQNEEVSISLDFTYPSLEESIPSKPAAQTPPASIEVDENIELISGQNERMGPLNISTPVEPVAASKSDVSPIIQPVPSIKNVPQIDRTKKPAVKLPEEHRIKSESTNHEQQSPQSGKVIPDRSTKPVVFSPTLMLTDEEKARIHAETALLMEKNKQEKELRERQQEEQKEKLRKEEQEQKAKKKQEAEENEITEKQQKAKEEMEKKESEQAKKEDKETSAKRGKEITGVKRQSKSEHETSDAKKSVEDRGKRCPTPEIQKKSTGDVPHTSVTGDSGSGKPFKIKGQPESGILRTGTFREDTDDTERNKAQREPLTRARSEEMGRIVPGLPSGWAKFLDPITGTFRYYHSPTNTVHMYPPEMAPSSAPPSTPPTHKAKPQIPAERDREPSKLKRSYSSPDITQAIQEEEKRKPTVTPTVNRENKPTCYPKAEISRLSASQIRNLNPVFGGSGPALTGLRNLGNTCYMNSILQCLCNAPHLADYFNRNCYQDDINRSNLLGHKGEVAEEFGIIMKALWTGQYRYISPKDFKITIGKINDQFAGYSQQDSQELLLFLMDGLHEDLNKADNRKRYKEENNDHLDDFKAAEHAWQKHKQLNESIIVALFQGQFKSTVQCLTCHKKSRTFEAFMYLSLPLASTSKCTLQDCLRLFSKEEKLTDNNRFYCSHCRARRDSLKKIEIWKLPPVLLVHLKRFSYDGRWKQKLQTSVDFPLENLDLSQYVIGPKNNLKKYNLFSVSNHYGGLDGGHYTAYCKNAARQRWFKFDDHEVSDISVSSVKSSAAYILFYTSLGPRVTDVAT
Method in brief: as §1

Measured: log2 ratio of Biotin-Ahx-Ub-VS probe labelling

USP46, sequence (P62068 whole entry): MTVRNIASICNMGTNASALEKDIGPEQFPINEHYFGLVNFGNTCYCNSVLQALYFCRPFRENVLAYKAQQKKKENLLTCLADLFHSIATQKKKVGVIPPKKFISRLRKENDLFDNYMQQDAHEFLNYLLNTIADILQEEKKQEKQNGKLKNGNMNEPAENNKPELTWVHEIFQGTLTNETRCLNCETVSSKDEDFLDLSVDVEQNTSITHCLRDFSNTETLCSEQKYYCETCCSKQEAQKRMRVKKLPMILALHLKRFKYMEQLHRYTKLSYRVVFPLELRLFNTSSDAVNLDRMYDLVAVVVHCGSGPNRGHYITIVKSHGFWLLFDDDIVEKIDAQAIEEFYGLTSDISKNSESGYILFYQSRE
USP54, sequence (Q70EL1 whole entry): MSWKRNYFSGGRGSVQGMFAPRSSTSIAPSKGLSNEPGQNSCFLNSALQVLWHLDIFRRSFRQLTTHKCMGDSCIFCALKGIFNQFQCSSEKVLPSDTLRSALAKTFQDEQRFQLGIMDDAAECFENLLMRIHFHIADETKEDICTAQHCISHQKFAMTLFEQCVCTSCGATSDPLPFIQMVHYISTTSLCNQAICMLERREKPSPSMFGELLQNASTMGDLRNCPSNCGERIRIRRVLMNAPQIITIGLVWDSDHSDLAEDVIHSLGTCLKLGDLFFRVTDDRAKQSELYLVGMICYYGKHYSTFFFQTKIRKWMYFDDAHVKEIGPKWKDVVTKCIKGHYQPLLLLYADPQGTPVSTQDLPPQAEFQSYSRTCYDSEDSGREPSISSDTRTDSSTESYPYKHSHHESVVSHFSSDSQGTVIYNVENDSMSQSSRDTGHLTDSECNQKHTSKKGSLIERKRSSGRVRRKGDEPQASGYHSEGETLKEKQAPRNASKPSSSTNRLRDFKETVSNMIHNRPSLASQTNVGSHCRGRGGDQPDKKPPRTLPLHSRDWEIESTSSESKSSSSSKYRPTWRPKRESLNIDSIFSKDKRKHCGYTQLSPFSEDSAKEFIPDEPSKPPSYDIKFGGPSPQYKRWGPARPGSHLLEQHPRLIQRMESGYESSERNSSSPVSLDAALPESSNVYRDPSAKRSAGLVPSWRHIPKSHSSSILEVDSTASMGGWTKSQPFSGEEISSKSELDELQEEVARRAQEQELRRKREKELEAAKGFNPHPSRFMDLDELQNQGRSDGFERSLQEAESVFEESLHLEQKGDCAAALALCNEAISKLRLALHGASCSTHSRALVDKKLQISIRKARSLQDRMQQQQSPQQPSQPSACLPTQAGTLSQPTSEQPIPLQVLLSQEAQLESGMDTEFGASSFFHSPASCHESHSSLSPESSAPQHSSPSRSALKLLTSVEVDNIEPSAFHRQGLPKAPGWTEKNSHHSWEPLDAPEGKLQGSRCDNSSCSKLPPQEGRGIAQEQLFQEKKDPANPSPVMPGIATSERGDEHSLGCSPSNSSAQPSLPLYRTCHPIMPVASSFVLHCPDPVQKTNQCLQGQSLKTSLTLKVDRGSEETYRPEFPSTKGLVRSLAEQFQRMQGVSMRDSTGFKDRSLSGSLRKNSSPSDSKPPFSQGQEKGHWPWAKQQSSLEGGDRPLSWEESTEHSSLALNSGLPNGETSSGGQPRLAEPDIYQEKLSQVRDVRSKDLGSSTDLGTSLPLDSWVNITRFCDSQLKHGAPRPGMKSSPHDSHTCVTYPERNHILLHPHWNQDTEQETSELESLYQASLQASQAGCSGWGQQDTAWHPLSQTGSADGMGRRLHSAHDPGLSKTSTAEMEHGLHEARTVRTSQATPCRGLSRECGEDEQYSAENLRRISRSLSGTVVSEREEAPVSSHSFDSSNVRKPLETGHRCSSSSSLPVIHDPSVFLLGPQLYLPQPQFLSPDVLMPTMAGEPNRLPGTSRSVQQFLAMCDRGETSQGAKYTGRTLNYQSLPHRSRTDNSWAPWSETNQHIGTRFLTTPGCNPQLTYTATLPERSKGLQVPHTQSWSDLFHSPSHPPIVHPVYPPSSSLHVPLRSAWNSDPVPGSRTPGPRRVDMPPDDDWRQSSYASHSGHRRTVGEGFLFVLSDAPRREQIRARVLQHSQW
USP7, sequence (Q93009 whole entry, looked up): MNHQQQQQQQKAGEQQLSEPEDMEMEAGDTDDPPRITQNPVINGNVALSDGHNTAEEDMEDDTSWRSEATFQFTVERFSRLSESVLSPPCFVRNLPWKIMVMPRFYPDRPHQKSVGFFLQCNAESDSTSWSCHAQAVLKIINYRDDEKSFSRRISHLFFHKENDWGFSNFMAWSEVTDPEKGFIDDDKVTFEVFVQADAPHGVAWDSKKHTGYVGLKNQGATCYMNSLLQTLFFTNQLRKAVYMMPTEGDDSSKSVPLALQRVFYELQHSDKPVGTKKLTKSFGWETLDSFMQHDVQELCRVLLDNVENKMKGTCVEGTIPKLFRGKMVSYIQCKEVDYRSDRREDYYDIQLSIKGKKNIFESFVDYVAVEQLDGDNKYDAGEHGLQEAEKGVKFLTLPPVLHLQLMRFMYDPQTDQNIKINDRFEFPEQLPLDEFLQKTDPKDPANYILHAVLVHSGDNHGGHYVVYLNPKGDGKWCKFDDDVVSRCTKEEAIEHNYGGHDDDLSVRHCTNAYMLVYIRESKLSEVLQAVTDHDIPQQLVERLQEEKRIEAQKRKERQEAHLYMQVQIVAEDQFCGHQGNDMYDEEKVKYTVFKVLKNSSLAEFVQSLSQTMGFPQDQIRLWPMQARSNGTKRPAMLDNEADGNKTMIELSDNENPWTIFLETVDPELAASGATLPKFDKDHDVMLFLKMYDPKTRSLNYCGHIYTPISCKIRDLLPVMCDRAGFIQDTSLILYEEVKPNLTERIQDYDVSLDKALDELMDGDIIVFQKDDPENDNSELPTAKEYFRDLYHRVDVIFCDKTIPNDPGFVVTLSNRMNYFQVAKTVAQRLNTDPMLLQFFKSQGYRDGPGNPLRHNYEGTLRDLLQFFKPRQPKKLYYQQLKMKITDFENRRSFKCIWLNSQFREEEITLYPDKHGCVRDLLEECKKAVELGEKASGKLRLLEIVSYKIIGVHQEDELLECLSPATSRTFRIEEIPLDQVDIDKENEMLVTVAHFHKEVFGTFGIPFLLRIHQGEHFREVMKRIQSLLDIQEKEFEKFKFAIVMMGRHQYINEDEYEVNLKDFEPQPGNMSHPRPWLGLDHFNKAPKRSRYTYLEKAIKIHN

CN(C)C(=O)c1ccc(CNC(=O)CCl)cc1
inactive: USP42 -0.0843 | USP46 0.181 | USP47 0.119 | USP48 0.0435 | USP5 0.373 | USP54 0.152 | USP7 0.103 | USP8 -0.341
